Laboratory results reported in PubChem BioAssay (EPA / NIEHS).
Inconclusive results are not listed. Active and inactive are the calls of the source. Rule for the calls, unless noted: active = hit-call score of the fitted dose curve at least 0.9, where 1 is the maximum; inconclusive = response in the unintended direction; inactive = score below 0.9.

Columns and labels:
[1] = target: Estrogen-related receptor gamma (Homo sapiens) (UniProt P62508); assay: ATG_ERRg_TRANS: Attagene TRANS-FACTORIAL HepG2 Assay for human Estrogen-Related Receptor gamma (ERRg) (AID 2282977); conditions: HepG2 Attagene TRANS reporter, ERRg transactivation;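 note: hits increase reporter signal over DMSO so potencies reflect activators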
Chain of Estrogen-related receptor gamma (Homo sapiens) (P62508 whole entry, looked up, the tested form may be a part): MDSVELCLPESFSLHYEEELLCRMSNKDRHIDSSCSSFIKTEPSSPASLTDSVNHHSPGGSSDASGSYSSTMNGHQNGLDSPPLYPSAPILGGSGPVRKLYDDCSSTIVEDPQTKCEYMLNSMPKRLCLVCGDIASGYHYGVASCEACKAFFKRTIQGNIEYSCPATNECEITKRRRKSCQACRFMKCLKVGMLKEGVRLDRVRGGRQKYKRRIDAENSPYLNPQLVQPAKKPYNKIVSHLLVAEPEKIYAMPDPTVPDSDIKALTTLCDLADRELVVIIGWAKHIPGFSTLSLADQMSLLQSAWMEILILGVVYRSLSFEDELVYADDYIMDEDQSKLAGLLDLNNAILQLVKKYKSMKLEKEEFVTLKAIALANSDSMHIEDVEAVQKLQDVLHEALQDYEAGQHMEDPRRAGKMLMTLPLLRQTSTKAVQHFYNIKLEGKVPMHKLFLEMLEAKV
Summary of the method: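 Exogenous NR-Gal4 chimera activity was assessed in HepG2 cells bearing transfected GAL4-UAS reporters. After 24 h dosing, total RNA underwent RT-PCR, fluorescent primer extension and HpaI digestion before capillary electrophoresis, with gain of signal scored against DMSO.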

[2] = target: Glucocorticoid receptor (Homo sapiens) (UniProt P04150); assay: ATG_GR_TRANS: Attagene TRANS-FACTORIAL HepG2 Assay for human Glucocorticoid Receptor (GR) (AID 2282978); conditions: HepG2 Attagene TRANS GR reporter, mRNA transcription;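 note: activators score as hits since higher reporter transcript over DMSO is fitted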
Chain of Glucocorticoid receptor (Homo sapiens) (P04150 whole entry, looked up, the tested form may be a part): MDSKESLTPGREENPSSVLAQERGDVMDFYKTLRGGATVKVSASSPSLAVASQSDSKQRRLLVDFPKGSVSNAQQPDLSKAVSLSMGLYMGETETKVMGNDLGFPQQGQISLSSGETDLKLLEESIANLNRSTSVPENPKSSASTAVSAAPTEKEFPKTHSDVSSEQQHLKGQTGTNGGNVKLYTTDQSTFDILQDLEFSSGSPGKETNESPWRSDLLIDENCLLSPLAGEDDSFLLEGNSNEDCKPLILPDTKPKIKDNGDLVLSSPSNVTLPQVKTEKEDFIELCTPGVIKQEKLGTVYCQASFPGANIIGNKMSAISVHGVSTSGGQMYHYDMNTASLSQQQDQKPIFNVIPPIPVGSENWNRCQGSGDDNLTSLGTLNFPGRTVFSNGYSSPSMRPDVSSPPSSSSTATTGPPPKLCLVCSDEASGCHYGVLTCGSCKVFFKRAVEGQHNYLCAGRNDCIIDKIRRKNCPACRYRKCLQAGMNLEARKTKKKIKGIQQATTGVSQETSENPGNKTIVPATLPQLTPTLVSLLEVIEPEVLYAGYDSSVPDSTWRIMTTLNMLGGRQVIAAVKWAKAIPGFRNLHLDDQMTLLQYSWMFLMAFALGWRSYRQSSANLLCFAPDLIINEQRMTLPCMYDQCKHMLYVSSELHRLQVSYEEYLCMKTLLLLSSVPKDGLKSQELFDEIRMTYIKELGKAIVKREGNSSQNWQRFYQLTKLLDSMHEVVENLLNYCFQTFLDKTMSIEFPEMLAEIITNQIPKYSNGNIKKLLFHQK
Summary of the method: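 HepG2 cells transiently transfected with multiplexed reporter units in which chimeric NR-GAL4 proteins drive GAL4-UAS reporters; 24 h compound exposure. Reporter mRNA measured by RT-PCR, 6-FAM labelling, HpaI digestion and capillary electrophoresis; gain-of-signal fitted versus DMSO.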

[3] = target: Bile acid receptor (Homo sapiens) (UniProt Q96RI1); assay: ATG_FXR_TRANS: Attagene TRANS-FACTORIAL HepG2 Assay for Farnesoid X Receptor (FXR) (AID 2282979); conditions: HepG2 Attagene TRANS FXR-GAL4 reporter transcription;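 note: hits raise reporter mRNA above DMSO so AC50 marks FXR activation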
Chain of Bile acid receptor (Homo sapiens) (Q96RI1 whole entry, looked up, the tested form may be a part): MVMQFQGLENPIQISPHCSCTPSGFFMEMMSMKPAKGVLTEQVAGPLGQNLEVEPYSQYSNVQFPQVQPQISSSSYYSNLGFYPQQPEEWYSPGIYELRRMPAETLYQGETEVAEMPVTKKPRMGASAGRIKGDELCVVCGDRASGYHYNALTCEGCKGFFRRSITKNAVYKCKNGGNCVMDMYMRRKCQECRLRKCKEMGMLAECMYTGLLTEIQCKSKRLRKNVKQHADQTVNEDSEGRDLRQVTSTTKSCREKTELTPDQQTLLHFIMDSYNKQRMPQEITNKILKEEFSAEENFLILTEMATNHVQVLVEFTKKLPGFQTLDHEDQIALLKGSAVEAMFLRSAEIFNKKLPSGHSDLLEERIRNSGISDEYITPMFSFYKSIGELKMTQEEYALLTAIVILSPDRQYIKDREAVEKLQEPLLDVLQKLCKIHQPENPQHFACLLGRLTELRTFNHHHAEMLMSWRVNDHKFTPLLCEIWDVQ
Summary of the method: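 Read-out: fluorescent reporter transcripts quantified by capillary electrophoresis after RT-PCR of total RNA. Source cells were HepG2 transiently carrying chimeric NR-GAL4 plus GAL4-UAS reporter units, dosed 24 h. Activity fitted upward relative to DMSO baseline.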

[4] = target: Oxysterols receptor LXR-alpha (Homo sapiens) (UniProt Q13133); assay: ATG_LXRa_TRANS: Attagene TRANS-FACTORIAL HepG2 Assay for human Liver X Receptor alpha (LXRa) (AID 2282980); conditions: HepG2 Attagene TRANS reporter, LXRa transactivation
Chain of Oxysterols receptor LXR-alpha (Homo sapiens) (Q13133 whole entry, looked up, the tested form may be a part): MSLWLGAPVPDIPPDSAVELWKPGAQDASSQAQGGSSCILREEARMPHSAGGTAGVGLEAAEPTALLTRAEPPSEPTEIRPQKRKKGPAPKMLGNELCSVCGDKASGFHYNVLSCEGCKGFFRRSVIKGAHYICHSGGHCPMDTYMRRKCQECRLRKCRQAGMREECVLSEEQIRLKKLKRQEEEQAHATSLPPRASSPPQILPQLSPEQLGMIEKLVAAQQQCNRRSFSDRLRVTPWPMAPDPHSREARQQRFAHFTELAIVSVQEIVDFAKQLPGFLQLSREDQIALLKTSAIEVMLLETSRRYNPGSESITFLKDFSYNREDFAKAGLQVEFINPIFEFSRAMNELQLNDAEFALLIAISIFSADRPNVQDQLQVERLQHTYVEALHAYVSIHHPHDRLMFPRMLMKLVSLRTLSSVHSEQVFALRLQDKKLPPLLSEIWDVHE
Summary of the method: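 Read-out: reporter transcript levels by RT-PCR plus capillary electrophoresis, fluorescence intensity. Transiently transfected HepG2, exogenous NR-GAL4 chimera, GAL4-UAS reporters; 24 h compound exposure. Activity = increase over DMSO negative control.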

[5] = ATG_M_32_TRANS: Attagene TRANS-FACTORIAL HepG2 Assay for M32 Transcription Factor (Internal Marker) (AID 2282984); conditions: HepG2 Attagene TRANS M32 internal marker reporter;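 note: transcript level of a background control reporter unit measured by RT-PCR and capillary electrophoresis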
Summary of the method: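 Cell-based TRANS-format assay in HepG2: exogenous chimeric GAL4 reporter units transiently expressed, compounds applied 24 h. Reporter mRNA detected by RT-PCR plus capillary electrophoresis; this readout is an internal background marker.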

[6] = target: Transcriptional activator Myb (Homo sapiens) (UniProt P10242); assay: ATG_Myb_CIS: Attagene CIS-FACTORIAL HepG2 Assay for human Myeloblastosis (Myb) Proto-Oncogene Transcription Factor (AID 2282986; active = hit-call score of the fitted dose curve at least 0.9, where 1 is the maximum; inactive = score below 0.9); conditions: HepG2 Attagene CIS-FACTORIAL Myb reporter transcription; actives raise or lower the signal
Chain of Transcriptional activator Myb (Homo sapiens) (P10242 whole entry, looked up): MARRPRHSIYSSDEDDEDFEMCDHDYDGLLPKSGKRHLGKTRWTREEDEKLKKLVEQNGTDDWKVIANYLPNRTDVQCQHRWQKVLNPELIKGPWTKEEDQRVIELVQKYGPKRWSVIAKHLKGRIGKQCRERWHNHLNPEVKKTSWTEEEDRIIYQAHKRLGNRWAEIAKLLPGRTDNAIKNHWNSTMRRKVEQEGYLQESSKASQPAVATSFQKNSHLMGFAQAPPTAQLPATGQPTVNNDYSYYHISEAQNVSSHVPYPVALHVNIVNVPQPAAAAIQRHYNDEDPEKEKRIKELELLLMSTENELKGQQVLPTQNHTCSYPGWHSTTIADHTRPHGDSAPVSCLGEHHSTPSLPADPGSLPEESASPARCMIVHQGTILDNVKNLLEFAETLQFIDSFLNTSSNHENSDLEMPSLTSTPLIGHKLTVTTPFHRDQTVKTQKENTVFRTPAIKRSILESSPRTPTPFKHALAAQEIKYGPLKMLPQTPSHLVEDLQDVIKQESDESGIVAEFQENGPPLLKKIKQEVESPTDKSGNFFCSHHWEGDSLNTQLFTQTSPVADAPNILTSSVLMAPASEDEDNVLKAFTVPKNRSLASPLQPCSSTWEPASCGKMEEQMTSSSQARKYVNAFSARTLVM
Summary of the method: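 HepG2 cells were transiently transfected with cis-regulated multiple reporter transcription units reflecting endogenous Myb activity, then exposed to compound for 24 hours. Reporter mRNA was measured by RT-PCR with capillary electrophoresis; bidirectional fitting versus DMSO baseline.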

[7] = ATG_M_06_TRANS: Attagene TRANS-FACTORIAL HepG2 Assay for M06 Transcription Factor (Internal Marker) (AID 2282983); conditions: HepG2 Attagene TRANS M06 internal marker reporter
Summary of the method: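 Read-out: fluorescent reporter cDNA fragments resolved by capillary electrophoresis after RT-PCR and HpaI cut. Source cells were HepG2 carrying transfected multi-reporter GAL4 constructs, dosed 24 h. Increase over DMSO control analysed.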

[8] = target: Nuclear receptor subfamily 4 group A member 2 (Homo sapiens) (UniProt P43354); assay: ATG_NURR1_TRANS: Attagene TRANS-FACTORIAL HepG2 Assay for human Nuclear Receptor Related Protein 1 (NURR1) (AID 2282985); conditions: HepG2 Attagene TRANS reporter, mRNA readout
Chain of Nuclear receptor subfamily 4 group A member 2 (Homo sapiens) (P43354 whole entry, looked up, the tested form may be a part): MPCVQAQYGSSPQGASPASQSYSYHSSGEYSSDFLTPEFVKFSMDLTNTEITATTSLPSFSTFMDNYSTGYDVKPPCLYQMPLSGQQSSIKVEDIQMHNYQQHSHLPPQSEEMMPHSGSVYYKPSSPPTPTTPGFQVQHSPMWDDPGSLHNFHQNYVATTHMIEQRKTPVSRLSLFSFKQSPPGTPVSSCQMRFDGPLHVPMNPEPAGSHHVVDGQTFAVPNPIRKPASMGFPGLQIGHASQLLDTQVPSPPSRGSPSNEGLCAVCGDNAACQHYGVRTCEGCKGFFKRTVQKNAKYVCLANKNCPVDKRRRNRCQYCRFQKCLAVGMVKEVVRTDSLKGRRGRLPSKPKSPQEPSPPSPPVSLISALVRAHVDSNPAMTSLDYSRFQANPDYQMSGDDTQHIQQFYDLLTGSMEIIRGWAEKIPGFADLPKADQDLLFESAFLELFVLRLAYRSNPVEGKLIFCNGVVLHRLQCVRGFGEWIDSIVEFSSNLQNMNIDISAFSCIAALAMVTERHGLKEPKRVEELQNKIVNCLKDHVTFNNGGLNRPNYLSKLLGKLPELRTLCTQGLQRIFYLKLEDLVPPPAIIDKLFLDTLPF
Summary of the method: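 Measures transcriptional activation by an exogenous NR-Gal4 chimera in transfected HepG2 liver cells. After 24 h, reporter RNA is reverse-transcribed, amplified and resolved by capillary electrophoresis; DMSO defines baseline.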

[9] = target: Oxysterols receptor LXR-beta (Homo sapiens) (UniProt P55055); assay: ATG_LXRb_TRANS: Attagene TRANS-FACTORIAL HepG2 Assay for human Liver X Receptor beta (LXRb) (AID 2282981); conditions: HepG2 Attagene TRANS GAL4-LXRb reporter, mRNA
Chain of Oxysterols receptor LXR-beta (Homo sapiens) (P55055 whole entry, looked up, the tested form may be a part): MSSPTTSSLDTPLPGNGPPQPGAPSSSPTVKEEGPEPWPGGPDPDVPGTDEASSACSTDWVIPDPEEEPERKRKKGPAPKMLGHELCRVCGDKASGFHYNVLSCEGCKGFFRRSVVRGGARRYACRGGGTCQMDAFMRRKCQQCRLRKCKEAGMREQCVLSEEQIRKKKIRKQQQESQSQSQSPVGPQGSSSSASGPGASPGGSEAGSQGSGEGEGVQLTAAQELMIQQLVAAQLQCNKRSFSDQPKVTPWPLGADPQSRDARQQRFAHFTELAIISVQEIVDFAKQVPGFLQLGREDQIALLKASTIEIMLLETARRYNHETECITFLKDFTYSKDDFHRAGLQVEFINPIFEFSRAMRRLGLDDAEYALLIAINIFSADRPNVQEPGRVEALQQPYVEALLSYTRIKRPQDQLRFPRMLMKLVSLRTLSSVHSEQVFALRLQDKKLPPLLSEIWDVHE
Summary of the method: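 After 24 h of chemical treatment, transfected HepG2 cells yield total RNA; reporter cDNA is PCR-amplified, FAM-labelled, HpaI-cut and run on capillary electrophoresis. Signal reflects chimeric LXRb-Gal4 activity on GAL4-UAS reporters.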

[10] = target: Hepatocyte nuclear factor 4-alpha (Homo sapiens) (UniProt P41235); assay: ATG_HNF4a_TRANS: Attagene TRANS-FACTORIAL HepG2 Assay for human Hepatocyte Nuclear Factor 4 alpha (HNF4a) (AID 2282982); conditions: HepG2 HNF4a transactivation reporter, mRNA readout
Chain of Hepatocyte nuclear factor 4-alpha (Homo sapiens) (P41235 whole entry, looked up): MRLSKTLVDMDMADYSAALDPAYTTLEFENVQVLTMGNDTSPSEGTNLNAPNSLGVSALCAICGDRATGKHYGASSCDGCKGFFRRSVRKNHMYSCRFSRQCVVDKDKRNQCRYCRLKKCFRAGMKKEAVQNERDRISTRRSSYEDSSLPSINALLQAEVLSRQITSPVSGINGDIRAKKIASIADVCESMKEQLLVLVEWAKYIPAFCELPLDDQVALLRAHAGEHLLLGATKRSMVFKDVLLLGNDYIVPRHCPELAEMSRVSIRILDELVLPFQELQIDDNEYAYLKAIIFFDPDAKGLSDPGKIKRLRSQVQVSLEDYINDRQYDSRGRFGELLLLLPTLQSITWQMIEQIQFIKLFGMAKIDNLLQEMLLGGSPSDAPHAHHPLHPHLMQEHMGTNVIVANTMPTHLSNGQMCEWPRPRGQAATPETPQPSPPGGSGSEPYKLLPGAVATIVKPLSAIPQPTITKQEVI
Summary of the method: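 Multiplexed reporter assay: transfected HepG2, 24 h exposure, total RNA → oligo(dT) RT → PCR → 6-FAM extension → HpaI digest → CE fluorescence. DMSO = negative control.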

Structure (SMILES) | outcome [1] | outcome [2] | outcome [3] | outcome [4] | outcome [5] | outcome [6] | outcome [7] | outcome [8] | outcome [9] | outcome [10] | AC50 [6] | AC50 [4] | AC50 [8]
C=C(C)CCCC | inactive | inactive | inactive | inactive | inactive | inactive | – | – | – | – | – | – | –
OCCCCl | inactive | inactive | – | – | inactive | inactive | inactive | inactive | – | – | – | – | –
O=C(O)C(F)(F)C(F)(F)C(F)(F)OC(F)(F)F | inactive | inactive | inactive | inactive | – | inactive | inactive | inactive | inactive | inactive | – | – | –
CCOC(=O)C1CC(=O)C(=C(O)C2CC2)C(=O)C1 (configuration not stated) | inactive | – | inactive | – | – | inactive | inactive | – | inactive | – | – | – | –
CCCCCCCC/C=C\CCCCCCCC(=O)N(C)CC(=O)O | inactive | inactive | inactive | – | inactive | inactive | inactive | – | – | – | – | – | –
FC(F)(F)C(F)(F)C(F)(F)C(F)(F)C(F)(F)C(F)(F)C(F)(F)CCI | – | inactive | inactive | inactive | inactive | inactive | inactive | inactive | inactive | inactive | – | – | –
C[Si](Cl)(Cl)CCC(F)(F)C(F)(F)C(F)(F)C(F)(F)C(F)(F)C(F)(F)F | – | inactive | inactive | inactive | inactive | inactive | inactive | inactive | inactive | inactive | – | – | –
COCCOCCC[Si](C)(O[Si](C)(C)C)O[Si](C)(C)C | – | inactive | inactive | inactive | inactive | – | inactive | inactive | inactive | inactive | 19 µM (active) | – | –
O=C(c1ccccc1)c1ccc(O)cc1O | – | inactive | inactive | inactive | inactive | inactive | inactive | inactive | inactive | inactive | – | – | –
NC(=O)C(F)(F)C(F)(F)C(F)(F)F | inactive | inactive | inactive | – | – | inactive | inactive | inactive | inactive | inactive | – | – | –
CNS(=O)(=O)C(F)(F)C(F)(F)C(F)(F)C(F)(F)C(F)(F)C(F)(F)C(F)(F)C(F)(F)F | inactive | – | inactive | inactive | inactive | inactive | – | inactive | inactive | inactive | – | – | –
CN1CN(C)CN(C)C1 | inactive | – | inactive | – | inactive | inactive | inactive | inactive | inactive | – | – | – | –
C=C(C)C(=O)OCC(F)(F)C(F)(F)C(F)(F)C(F)F | – | inactive | inactive | inactive | inactive | inactive | inactive | inactive | inactive | inactive | – | – | –
CC(C)CC=C(C=O)c1ccccc1 | inactive | inactive | inactive | – | inactive | inactive | – | inactive | – | – | – | – | –
Cc1ccc2c(c1)OCC(=O)CO2 | inactive | inactive | inactive | inactive | – | inactive | – | inactive | inactive | – | – | – | –
CCC(C)CO (configuration not stated) | inactive | inactive | inactive | inactive | inactive | inactive | inactive | inactive | inactive | – | – | – | –
FC(F)(F)C(F)(F)C(F)(F)CC1CO1 (configuration not stated) | inactive | inactive | inactive | inactive | inactive | inactive | inactive | inactive | inactive | – | – | – | –
Cc1ccc([N+](=O)[O-])c(C)c1 | inactive | inactive | inactive | inactive | – | inactive | inactive | inactive | – | inactive | – | – | –
CCCCCCCCCCCCCCCCC | inactive | – | inactive | inactive | inactive | inactive | inactive | – | inactive | inactive | – | – | –
OCC(F)(F)C(F)(F)C(F)(F)C(F)(F)C(F)(F)C(F)(F)C(F)(F)C(F)(F)CO | – | inactive | inactive | – | inactive | inactive | inactive | inactive | inactive | inactive | – | 10.5 µM (active) | –
CCOC(C=C(C)CCC=C(C)C)OCC | inactive | – | – | – | inactive | inactive | – | inactive | – | inactive | – | – | –
CSc1ccc(O)cc1C | inactive | inactive | inactive | – | – | inactive | – | – | – | – | – | – | –
OCCCC(F)(F)C(F)(F)C(F)(F)C(F)(F)C(F)(F)C(F)(F)C(F)(F)C(F)(F)F | inactive | inactive | inactive | inactive | inactive | inactive | inactive | – | inactive | inactive | – | – | 7.38 µM (active)
O=S(=O)(OCC(F)(F)F)C(F)(F)C(F)(F)C(F)(F)C(F)(F)F | inactive | inactive | inactive | inactive | inactive | inactive | inactive | – | – | inactive | – | – | 65.2 µM (active)
OCC(O)CC(F)(F)C(F)(F)C(F)(F)C(F)(F)C(F)(F)C(F)(F)C(F)(F)C(F)(F)F (configuration not stated) | inactive | – | inactive | inactive | – | inactive | inactive | inactive | inactive | inactive | – | – | –
